# Test results from PubChem BioAssay AID588676 (Johns Hopkins Ion Channel Center, 2011).
# In all, about 310,000 compounds went through this assay and about 3,900 (1.3%) were called active.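 The calls were made as follows: active = calcium-response B-score plate-corrected more than 3 library SD below zero, starting fluorescence within 5 deviations, no agonist response on first addition; inactive = the rest.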 The entries come from a sample that favours actives as a whole.
# Biological target: Mas-related G-protein coupled receptor member X1 (Homo sapiens) (UniProt Q96LB2)
# Experiment: antagonists of human MrgX1 receptor, primary screen, HEK293 cells, Fluo-4 calcium flux (AID 588676);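 as to B-score: peak minus trough fluorescence over baseline after final BAM8-22 challenge near maximal dose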
# Conditions: Fluo-4, BAM8-22 antagonism, at 10 µM; hits give low values
# Mas-related G-protein coupled receptor member X1 (Homo sapiens), sequence (Q96LB2 whole entry, looked up): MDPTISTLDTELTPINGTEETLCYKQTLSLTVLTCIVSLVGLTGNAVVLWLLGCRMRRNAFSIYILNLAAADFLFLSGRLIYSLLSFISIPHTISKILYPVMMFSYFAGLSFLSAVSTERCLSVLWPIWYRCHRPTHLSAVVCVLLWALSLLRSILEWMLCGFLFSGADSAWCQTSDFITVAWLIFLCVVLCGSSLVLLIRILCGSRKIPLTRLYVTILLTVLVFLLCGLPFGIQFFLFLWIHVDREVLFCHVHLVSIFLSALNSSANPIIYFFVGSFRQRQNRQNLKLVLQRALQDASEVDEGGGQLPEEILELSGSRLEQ
row,Structure (SMILES),B-score
1,CCOC(=O)C1=C(O)/C(=C/c2cc(C)n(-c3ccccc3)c2C)N=C1C,-4.95 (active)
2,CCOc1ccc(CN2CCC(n3nccc3NC(=O)C3CC3)CC2)cc1CO,inactive
3,Cc1ccc2cc(/C=N/NC(=O)[C@@H]3CCCN3)c(Cl)nc2c1,inactive
4,COc1cc(/C=C2/SC(=S)N(Cc3ccccc3)C2=O)cc(OC)c1O,-7.51 (active)
5,CN1CCC(=O)N([C@H](CO)Cc2ccccc2)CC1,inactive
6,COc1ccc(/C(O)=C2\C(=O)C(=O)N(Cc3ccco3)C2c2ccc(OC)cc2OC)cc1 (configuration not stated),inactive
7,Cc1nn(Cc2ccccc2)c2c1C(c1ccccc1)C(C#N)=C(N)O2 (configuration not stated),inactive
8,O=C(CCCN1C(=O)c2ccccc2C1=O)Oc1ccc(Cl)cc1,inactive
9,COc1ccc(CC(=O)NCc2nnc(SCC(=O)Nc3nccs3)n2C)cc1,inactive
10,O=C1CSC2=NCN(c3ccccc3)CN12,inactive
11,Cc1cccc(N2CCN(C(=O)C3CCN(S(=O)(=O)c4cnc[nH]4)CC3)CC2)c1C,inactive
12,COc1cc(-c2c(-c3ccc4c(c3)OCO4)noc2C)ccc1F,inactive
13,CN(C)c1ccc(C(CC(=O)O)C(=O)O)cc1 (configuration not stated),inactive
14,O=C(O)c1ccc2c(c1)C(=O)N(c1ccc(/C=C/C(=O)c3ccccc3)cc1)C2=O,-6.62 (active)
15,CN(c1cccc(NC(=O)c2ccc(CN3CCc4ccccc4C3)cc2)c1)S(C)(=O)=O,inactive
16,Cc1ccc(NC(=O)/C(=C/c2ccc([N+](=O)[O-])cc2)NC(=O)c2ccccc2)cc1,inactive
17,O=C(Nc1ccccc1Cl)N1CCN(c2ccc3nncn3n2)CC1,-4.64 (active)
18,CC(=O)Nc1cccc(Oc2cc(C#N)c(C#N)cc2N2CCOCC2)c1,inactive
19,Cc1ccccc1OCC(=O)NNC(=O)c1cc(S(=O)(=O)N(C)C)ccc1N1CCCC1,-7.66 (active)
20,O=C(CSc1nncn1-c1cccnc1)N1CCOCC1,-5.04 (active)
21,COc1cccc2cc(/C(C)=N/NC(=O)c3ccco3)oc12,inactive
22,CCOC(=O)C1C(=O)C=C(c2ccc(OC)cc2)CC1c1ccco1 (configuration not stated),-5.76 (active)
23,COc1cc(NC(=O)CN(C)S(=O)(=O)c2ccc3nc(C)sc3c2)cc(OC)c1,inactive

row,Structure (SMILES),B-score
1,O=C(COC(=O)C1CCN(S(=O)(=O)c2ccc3c(c2)OCCO3)CC1)Nc1ccccc1OC(F)F,-5.02 (active)
2,CCCOc1ccc(Cc2c(Cl)nc(SC)nc2NC)cc1,inactive
3,Brc1ccc2c(c1)[C@H]1OCC[C@H]1[C@@H](c1cccs1)N2,inactive
4,COc1ccc(NC(=O)CCC(=O)N2CCN(S(=O)(=O)c3ccc(C)cc3)CC2)c(OC)c1,inactive
5,O=C(NC(C(=O)NCCN1CCOCC1)C12CC3CC(CC(C3)C1)C2)C1CCCCC1 (configuration not stated),inactive
6,O=C(NNC(=O)c1cccnc1)Nc1ccccc1,inactive
7,CN(C)CCNC(=O)Cc1ccc([N+](=O)[O-])cc1,-6.37 (active)
8,Cc1ccc(S(=O)(=O)Nc2nc3ccccc3s2)cc1[N+](=O)[O-],inactive
9,CC(=O)C1=C(C)NC(=O)NC1c1ccc2c(c1)OCO2 (configuration not stated),inactive
10,Cc1nc(N=C(N)N)nc2c(C)cccc12,inactive
11,O=C(CC1CCCCC1)NCc1ccc(F)cc1,inactive
12,CCN1CCN(CCNC(=O)c2ccc3c(c2)NC(=O)/C(=C\c2ccc(OC)c(OC)c2)S3)CC1,inactive
13,CCCCC(O)(CCCC)C(=O)NN(C(=O)CCl)c1ccccc1,inactive
14,Cc1ccc(S(=O)(=O)n2cccc2CO)cc1,inactive
15,CC(=O)N1CCN(C(=O)c2cc(-c3ccc(Cl)s3)nc3ccccc23)CC1,inactive
16,CC(=O)N(C1=C(Cl)C(=O)c2ccccc2C1=O)c1ccc(C(=O)O)cc1,-18.7 (active)
17,CC1CCC(N2CC(=O)N(Cc3ccc4c(c3)OCO4)C(c3ccc(F)cc3)C2=O)CC1 (configuration not stated),inactive
18,CCCOc1ccc(NC(=O)CC2C(=O)N(C)C(=S)N2Cc2ccc3c(c2)OCO3)cc1 (configuration not stated),inactive
19,CCOC(=O)C1CCN(C(=O)COC(=O)C2CCN(S(=O)(=O)c3ccc4c(c3)OCCO4)CC2)CC1,inactive
20,O=S(=O)(c1ccc(F)cc1)N1CCN(C(=S)NC2CCCC2)CC1,inactive
21,COc1cc(CCC(=O)Nc2ccncc2Cl)cc(OC)c1OC,-6.22 (active)
22,CC(CCc1ccccc1)NC(=O)c1cnc(Cl)c(Cl)c1 (configuration not stated),inactive
23,COc1ccc(NC(=O)c2sc3nc(C)nc(N4CCN(c5ccccn5)CC4)c3c2C)c(OC)c1,inactive

row,Structure (SMILES),B-score
1,C#C[C@]1(O)CC[C@H]2[C@@H]3CCC4=CC(=O)CC[C@@H]4[C@H]3CC[C@@]21CC,inactive
2,CN(C)C(CNC(=O)Cc1ccc([N+](=O)[O-])cc1)c1ccccc1 (configuration not stated),inactive
3,COC(=O)[C@@H]1CC[C@H](C)[C@@H](c2ccc(C)cc2)N1C(=O)c1ccc(/C=N/O[C@H](C)c2cn([C@@H]3COC[C@H]3O)nn2)cc1,inactive
4,O=C(/C=C/c1ccc(N2CCOCC2)cc1)c1ccccc1,inactive
5,CC(C)=C1C2CCC1C1C(=O)N(NC(=O)c3ccco3)C(=O)C21 (configuration not stated),inactive
6,CC(C)OCCCNc1ncnc2c1[nH]c1ccc(F)cc12,-12 (active)
7,OC(c1ccccc1)c1nccn1Cc1ccccc1 (configuration not stated),inactive
8,N#CC1=C(N)C(C#N)(C#N)[C@H](c2ccsc2)[C@H]2COCC=C12,inactive
9,O=C(CSc1nnc(-c2c[nH]c3ccccc23)n1-c1ccc(F)cc1)NCc1ccco1,inactive
10,O=C(Nc1cccnc1Cl)c1cc(-c2ccccc2O)on1,inactive
11,COc1ccc(C2=NN(C(C)=O)C(c3ccccc3)C2)cc1 (configuration not stated),inactive
12,Cc1ccc(NC(=O)Nc2cccnc2)cc1,inactive
13,Cc1ccccc1N1CCN(S(=O)(=O)c2ccc3ccccc3c2)CC1,inactive
14,Cc1c(CN2CCCCC2)c(O)n(CCO)c(=O)c1C#N,inactive
15,Cc1cc(Br)ccc1NC(=O)c1sc2ncn(CC(=O)N3CCN(c4ccccn4)CC3)c(=O)c2c1C,inactive
16,COc1ccc(Cl)cc1NS(=O)(=O)c1cccc(C(=O)NC2CCC(O)CC2)c1 (configuration not stated),inactive
17,CCOC(=O)C(Sc1ncc(C#N)c(N)n1)C(C)C (configuration not stated),inactive
18,O=C(N/N=C/c1ccco1)c1ccc(C(=O)N/N=C/c2ccco2)o1,inactive
19,O=C(c1ccc(O)cc1)c1ccc(C(=O)O)c(C(=O)O)c1,-10.2 (active)
20,COC(=O)COc1ccc(S(=O)(=O)Nc2ccc(NC(C)=O)cc2)cc1,inactive
21,C/C=C/C=C/C(=O)OCC(=O)Nc1ccc(Cl)cc1,inactive
